Over roughly 1,300 sequences, “log fluorescence intensity” has its median near 8.3; the highest 2% begin near 12. Many of the other results were omitted from the sample, so the highest values are more common in it than they were.

This test deals with T1, ETS1 (Homo sapiens, UniProt P14921 1-441).
T1 sequence: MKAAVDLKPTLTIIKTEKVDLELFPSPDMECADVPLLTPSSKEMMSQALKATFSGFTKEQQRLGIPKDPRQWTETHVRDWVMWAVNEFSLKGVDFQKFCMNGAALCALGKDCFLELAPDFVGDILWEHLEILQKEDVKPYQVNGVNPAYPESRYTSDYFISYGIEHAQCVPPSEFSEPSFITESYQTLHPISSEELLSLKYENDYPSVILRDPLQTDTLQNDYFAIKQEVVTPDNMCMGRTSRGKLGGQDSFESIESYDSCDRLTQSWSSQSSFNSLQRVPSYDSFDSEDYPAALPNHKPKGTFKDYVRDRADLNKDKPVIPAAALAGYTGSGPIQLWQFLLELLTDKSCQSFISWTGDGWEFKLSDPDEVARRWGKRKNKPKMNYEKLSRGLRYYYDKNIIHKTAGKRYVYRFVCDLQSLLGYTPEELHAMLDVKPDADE
Briefly: custom PBM; custom protein-binding microarray; buffer, salt, pH and temperature not stated; high values mean tight binding. Particulars: dsDNA, one strand shown.
“CGGAAGTGTCGTAAACGTCGGATTTCCGGTTCTTCTGTCTTGATTCGCTTGACGCTGCTG”: the binding signal was 12.5 log fluorescence intensity.

“GGAAAAAGGCCCAGGATAACACCGGAAGTGGGCTTAGTCTTGATTCGCTTGACGCTGCTG”: the binding signal is 12.2 log fluorescence intensity.

“GAGCATAGGACTTCTTCCCTGAAGCAATTGATAACCGTCTTGATTCGCTTGACGCTGCTG”: the binding signal is 8.32 log fluorescence intensity.

Consider “GGAAAAAGGCCCGGGGTAACACCGGAAGTGGGCTTAGTCTTGATTCGCTTGACGCTGCTG”, for which the binding signal is 12.5 log fluorescence intensity.

For the sequence “GGAAAAAGGCCCAGGGTAACACCGGAAGTGGGTTTAGTCTTGATTCGCTTGACGCTGCTG”, the binding signal was 12 log fluorescence intensity.

Take “CGGAAGTGTCGTAAACGTCGGACATCCGGTTCTTCTGTCTTGATTCGCTTGACGCTGCTG”: the binding signal is 12.6 log fluorescence intensity.

Turning to “CGGAAGTGTCGTAACCGTCGGATATCCGGTTCTTCTGTCTTGATTCGCTTGACGCTGCTG”, the binding signal was 11.9 log fluorescence intensity.

On to “TGTCGGGTAAGGGAATGTAGATCACGTGACTGAAAAGTCTTGATTCGCTTGACGCTGCTG”, for which the binding signal is 8.33 log fluorescence intensity.

Consider “GCGGCTGCGGTGCATACCCCACCGGATGTGACCCCGGTCTTGATTCGCTTGACGCTGCTG”, for which the binding signal is 10 log fluorescence intensity.

As for “TAAAGGAAAGACGGTTGTGGTAGTTCCGGGTATTAAGTCTTGATTCGCTTGACGCTGCTG”, the binding signal is 8.77 log fluorescence intensity.

Take “GGAAAAAGCCCCAGGGTAACACCGGAAGTGGGCTTAGTCTTGATTCGCTTGACGCTGCTG”: the binding signal is 12.1 log fluorescence intensity.

Take “GGAAAAAGGCCCAGGGTAACGCCGGAAGTGGGCTTAGTCTTGATTCGCTTGACGCTGCTG”: the binding signal is 10.7 log fluorescence intensity.

Consider “TAAAGGGAAGACGGTTGTGGTAGTTGCGGGTATTAAGTCTTGATTCGCTTGACGCTGCTG”, for which the binding signal was 8.38 log fluorescence intensity.

In the case of “GCTGCTGCGGTGCATACACCACCGGATGTGACCCCGGTCTTGATTCGCTTGACGCTGCTG”, the binding signal was 10.2 log fluorescence intensity.

For “GGATAAAGGCCCAGGGTAACACCGGAAGTGGGCTTAGTCTTGATTCGCTTGACGCTGCTG”, the binding signal is 11.9 log fluorescence intensity.

On to “GGAAAAAGGCCCAGGGTAACACCGGAACTGGGCTTAGTCTTGATTCGCTTGACGCTGCTG”, for which the binding signal is 9.07 log fluorescence intensity.

Take “GGAAAAAGGCCCAGGGTCACACCGGAAGTGGGCTTAGTCTTGATTCGCTTGACGCTGCTG”: the binding signal was 11.9 log fluorescence intensity.

As for “CAGAATAGGACTTCTTCCCTGAAGCAATTGATAACCGTCTTGATTCGCTTGACGCTGCTG”, the binding signal was 8.33 log fluorescence intensity.

For the sequence “TAAAGGGAAGACGGTTGTGGGAGTTCCGGGTATTAAGTCTTGATTCGCTTGACGCTGCTG”, the binding signal is 8.37 log fluorescence intensity.

In the case of “GGGAAAAGGCCCAGGGTAACACCGGAAGTGGGCTTAGTCTTGATTCGCTTGACGCTGCTG”, the binding signal was 11.9 log fluorescence intensity.

Turning to “GGAAAAAGGCCCAGTGTAACACCGGAAGTGGGCTTAGTCTTGATTCGCTTGACGCTGCTG”, the binding signal is 12 log fluorescence intensity.

With “ACTGCTGCGGTGCATACCCCACCGGATGTGACCCCGGTCTTGATTCGCTTGACGCTGCTG”, the binding signal was 10.4 log fluorescence intensity.

For “GGGTATAGGATCCCATCCAACACACGTGTTAAAATGGTCTTGATTCGCTTGACGCTGCTG”, the binding signal is 8.44 log fluorescence intensity.

Take “TACTGACTTATATATGGGAATGCACATGAATAGACCGTCTTGATTCGCTTGACGCTGCTG”: the binding signal is 8.32 log fluorescence intensity.

On to “GGAAAAACGCCCAGGGTAACACCGGAAGTGGGCTTAGTCTTGATTCGCTTGACGCTGCTG”, for which the binding signal was 12.1 log fluorescence intensity.

In the case of “GGAAACAGGCCCAGGGTAACACCGGAAGTGGGCTTAGTCTTGATTCGCTTGACGCTGCTG”, the binding signal was 11.8 log fluorescence intensity.

Consider “GGCAAAAGGCCCAGGGTAACACCGGAAGTGGGCTTAGTCTTGATTCGCTTGACGCTGCTG”, for which the binding signal was 11.7 log fluorescence intensity.

“GCTGCTGCGGTGCATACCTCACCGGATGTGACCCCGGTCTTGATTCGCTTGACGCTGCTG”: the binding signal was 9.97 log fluorescence intensity.

In the case of “TAAAGGGAAGAAGGTTGTGGTAGTTCCGGGTATTAAGTCTTGATTCGCTTGACGCTGCTG”, the binding signal is 8.45 log fluorescence intensity.

Regarding “CGGAACTGTCGTAAACGTCGGATATCCGGTTCTTCTGTCTTGATTCGCTTGACGCTGCTG”, the binding signal was 11.8 log fluorescence intensity.

In the case of “GGAAATAGGCCCAGGGTAACACCGGAAGTGGGCTTAGTCTTGATTCGCTTGACGCTGCTG”, the binding signal was 12 log fluorescence intensity.

For “AGGAAGTGTCGTAAACGTCGGATATCCGGTTCTTCTGTCTTGATTCGCTTGACGCTGCTG”, the binding signal is 12 log fluorescence intensity.

For “TAAAGGGAAGACGGTTGTGGTAGTTCCGGTTATTAAGTCTTGATTCGCTTGACGCTGCTG”, the binding signal was 9.95 log fluorescence intensity.

“CGGAAGTGTCGTAAACGTCGCATATCCGGTTCTTCTGTCTTGATTCGCTTGACGCTGCTG”: the binding signal was 12.2 log fluorescence intensity.

Consider “TAAAGGCAAGACGGTTGTGGTAGTTCCGGGTATTAAGTCTTGATTCGCTTGACGCTGCTG”, for which the binding signal was 8.32 log fluorescence intensity.

Consider “GGAAAAAGGCCCAGGGTAACACCGGAAGTGGGCTAAGTCTTGATTCGCTTGACGCTGCTG”, for which the binding signal is 12.1 log fluorescence intensity.

“GGAAAAAGGCCCAGGGTAACACCGGATGTGGGCTTAGTCTTGATTCGCTTGACGCTGCTG”: the binding signal was 11 log fluorescence intensity.

As for “CTGAAGTGTCGTAAACGTCGGATATCCGGTTCTTCTGTCTTGATTCGCTTGACGCTGCTG”, the binding signal is 11.8 log fluorescence intensity.

In the case of “CGGAAGTGTCGTAAACGCCGGATATCCGGTTCTTCTGTCTTGATTCGCTTGACGCTGCTG”, the binding signal is 13.1 log fluorescence intensity.

As for “TAAAGGGAAGACTGTTGTGGTAGTTCCGGGTATTAAGTCTTGATTCGCTTGACGCTGCTG”, the binding signal is 8.36 log fluorescence intensity.

With “TCCGGCTACCACCTCCACCCACTTCAGGCCTTGTAGGTCTTGATTCGCTTGACGCTGCTG”, the binding signal is 8.32 log fluorescence intensity.

On to “TAAAGGGAAGAGGGTTGTGGTAGTTCCGGGTATTAAGTCTTGATTCGCTTGACGCTGCTG”, for which the binding signal is 8.6 log fluorescence intensity.

For “CTGGGACTTGACCCAACTCTGCCACGTGGGTCGCTTGTCTTGATTCGCTTGACGCTGCTG”, the binding signal is 8.36 log fluorescence intensity.

For “TAAAGGGAAGACGCTTGTGGTAGTTCCGGGTATTAAGTCTTGATTCGCTTGACGCTGCTG”, the binding signal is 8.41 log fluorescence intensity.

In the case of “GGAAAAAGGCCCAGGGAAACACCGGAAGTGGGCTTAGTCTTGATTCGCTTGACGCTGCTG”, the binding signal is 12.3 log fluorescence intensity.

With “CGGAAGTGTCTTAAACGTCGGATATCCGGTTCTTCTGTCTTGATTCGCTTGACGCTGCTG”, the binding signal was 11.6 log fluorescence intensity.
